According to PubChem BioAssay (NCI):
About 83,000 compounds went through this panel and 20% of them were active in at least one assay; those are over-represented in the sample as a whole.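 Interpretation: 100, growth as untreated; towards 0, rising growth inhibition; 0, no net growth; 0 to -100, cell death. Compounds scoring below 10 were considered active.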 Unmarked numbers belong to inactive results. Calls of active or inactive are those of the source.

Tested on: SK-MEL-5 melanoma
Assay: NCI-60 one-dose screen, 48 h (100 = growth as untreated, 0 = no growth, -100 = all killed)
Conditions: 10 µM unless noted

Row | SMILES | growth
1 | CCCCNC(=O)Oc1ccc(/C(=C(/C)Cc2ccc(OC)cc2)c2ccc(OCCN3CCCCCC3)cc2)cc1 | 82.7%
2 | COc1ccc(-c2n[nH]c(=O)c3nc(NC(=S)Nc4ccc(Oc5ccccc5)cc4)sc23)cc1 | 99.9%
3 | O=C(/C=C/C12c3ccccc3C(c3ccccc31)C1C(=O)NC(=O)C12)c1ccc(Br)cc1 (stereo not given) | 67.8%
4 | C=CN(C(=O)N1CCN(c2cc3c(cc2F)c(=O)c(C(=O)O)cn3C2CC2)CC1)c1nc(-c2ccc(OC)cc2)cs1 | -7.22% (active)
5 | Cc1cc(Nc2ccc(C(=O)N3CCCC3)cc2)nc(NCCCNc2ccnc3cc(Cl)ccc23)n1 | 92.3%

Tested on: UACC-62 melanoma
Assay: as above
Conditions: 10 µM unless noted

Row | SMILES | growth
6 | O=C(/C=C/c1ccc(Oc2ccc(Br)cc2)cc1)c1ccc(Br)cc1 | 91.4%
7 | CO[C@H](C(=O)[C@@H](O)[C@@H](C)O)[C@@H]1Cc2cc3cc(O[C@H]4C[C@@H](O[C@H]5C[C@@H](O)[C@H](O)C(C)O5)[C@H](O)C(C)(O)O4)cc(O)c3c(O)c2C(=O)[C@H]1O[C@H]1C[C@@H](O[C@H]2C[C@@H](O[C@H]3C[C@@H](OC)[C@H](O)C(C)O3)[C@@H](O)C(C)O2)[C@H](O)C(C)O1 (stereo not given in full) | -39.5% (active)
8 | FC(F)(F)Oc1cccc(-c2cnc3ccc(-c4ccncc4)nn23)c1 | -0.898% (active)
9 | O=S(=O)(Nc1cc(Sc2cccc3cccnc23)c(O)c2ccccc12)c1ccccc1 | -40.1% (active)
10 | Cc1ccc(-c2nc(SCc3nc4cc(Cl)c(Cl)cc4[nH]3)[nH]c(=O)c2C#N)cc1 | 99.5%
11 | CN(C)S(=O)(=O)Oc1ccc(-c2sc3cc(OS(=O)(=O)N(C)C)ccc3c2C(=O)c2ccc(OCCN3CCCCC3)cc2)cc1 | 47.3%
12 | COc1ccc(C2=NN(C(C)=O)C(c3cn(-c4ccccc4)nc3-c3ccc(Cl)cc3)C2)cc1 (stereo not given) | 20%
13 | O=C(CSc1nnc(-c2cc(-c3ccccc3)nc3ccccc23)n1-c1ccccc1)Nc1ccc(C(=O)/C=C/c2ccc(Cl)cc2)cc1 | 67.9%
14 | CCOC(=O)C(=Cc1ccc(-c2ccccc2)cc1)C(=O)OCC | 35.4%
15 | Cc1ccc(S(=O)(=O)N2CCC(=O)c3ccccc32)cc1 | 67.7%
16 | COc1ccccc1N(C(C)=O)C1=C(Cl)C(=O)c2ccccc2C1=O | -35.3% (active)
17 | C=C(C)[C@@H]1CC[C@]2(C(N)=O)CC[C@]3(C)[C@H](CC[C@@H]4[C@@]5(C)CC[C@H](OCCC#N)C(C)(C)[C@@H]5CC[C@]43C)[C@@H]12 | 67.1%
18 | CN(C)CCCC1(c2ccc(F)cc2)OCc2cc(-c3cc4ccccc4s3)ccc21 (stereo not given) | -62.1% (active)
19 | [2H]C([2H])([2H])Oc1ccc(F)cc1/C=C/C(=O)/C=C(/C=C/c1cc(F)ccc1OC([2H])([2H])[2H])OB(F)F | 68.8%
20 | COc1ccc(/C(C)=C(/c2ccc(OCCCN(C)C)cc2)c2ccc(OC(=O)c3ccccc3)cc2)cc1 | 88.7%
21 | Cc1ccc2c(=O)cc(C(=O)Nc3sc4c(c3C(=O)NCc3cccnc3)CCCC4)oc2c1C | 96.6%
22 | CCCCCCCC/C=C\CCCCCCCCOc1ccc(CC(=O)NCC[N+]2(C)CCOCC2)cc1 | 57.5%
23 | O=C1/C(=C/c2ccc(F)cc2)CN(C(=O)C(Cl)Cl)C/C1=C\c1ccc(F)cc1 | -61.1% (active)
24 | COc1ccc(Nc2ncccc2/C=C/C(=O)c2cc(OC)c(OC)c(OC)c2)cc1 | -24% (active)
25 | O=C(Cc1cccc(OC(F)(F)F)c1)Nc1ccc(CCCCc2nnc(NC(=O)Cc3ccccn3)s2)nn1 | 63.5%

Row | SMILES | growth
26 | C=C1C(=O)O[C@H]2[C@H]1CC/C(COC(=O)/C=C\C(=O)NCc1ccc(Cn3c(=O)sn(CCCl)c3=O)cc1)=C\CC[C@@]1(C)O[C@@H]21 | 85.7%
27 | CNC(=O)c1ccccc1Nc1nc(Nc2cc(OC)c(OC)c(OC)c2)ncc1Br | -69.6% (active)
28 | Cc1ccc(C=C2C(=O)NC(=O)NC2=O)cc1 | 102%
29 | O=C(CN1CCCCCC1)Nc1nc2ccc(NCc3ccc(Cl)cc3)cc2s1 | 88.5%
30 | COc1ccc(C(=O)Cn2c(C(=O)c3ccc(Cl)cc3)nc3ccccc32)cc1 | 54.1%
31 | C#CCO[C@H]1CC(CC#C)(CC#C)C(=O)[C@@H]2[C@H]1[C@H]1C[C@@H]3[C@@]4(C)CCC[C@@](C)(C(=O)OC)[C@@H]4CC[C@@]23C=C1C(C)C | 78.6%
32 | Fc1ccc2[nH]cc(-c3nc(-c4c[nH]c5ccncc45)cs3)c2c1 | -75.3% (active)
33 | O=C(CSc1nc(-c2ccccc2)cc(=O)[nH]1)Nc1nc(-c2ccccc2)cs1 | 69.1%
34 | O=C1/C(=C2\SC(=S)N(C3CC3)C2=O)SC(=S)N1C1CC1 | 94.6%
35 | COc1ccc(Cn2cc3c(c2-c2ccccc2)CCc2cnoc2-3)cc1 | 24%
36 | Cc1nn(-c2ccccc2)c(N)c1N=C1NC(=O)/C(=C/c2ccc(Br)cc2)S1 | 77.6%
37 | CN(C)c1ccc(/C=C(\C#N)c2cc3ccccc3[nH]2)cc1 | 30.9%
38 | COC(=O)c1c2c(c(C)[n+]([O-])c1C)C(=O)C(NCc1ccc(OC)cc1)=CC2=O | -27.9% (active)
39 | O=C1/C(=C\c2cccc3nccnc23)SC(=S)N1CCc1ccc(O)cc1 | 76.4%
40 | Cc1cn(-c2cc(NC(=O)c3cncc(C#Cc4c(N)ncc5ccc(F)cc45)c3)cc(C(F)(F)F)c2)cn1 | 33.8%
41 | CCCCNC(=O)Oc1ccc(/C(=C(/C)Cc2ccc(OC)cc2)c2ccc(OCCN3CCCCCC3)cc2)cc1 | 79.1%
42 | COc1ccc(-c2n[nH]c(=O)c3nc(NC(=S)Nc4ccc(Oc5ccccc5)cc4)sc23)cc1 | 95.2%
43 | O=C(/C=C/C12c3ccccc3C(c3ccccc31)C1C(=O)NC(=O)C12)c1ccc(Br)cc1 (stereo not given) | 46.7%
44 | C=CN(C(=O)N1CCN(c2cc3c(cc2F)c(=O)c(C(=O)O)cn3C2CC2)CC1)c1nc(-c2ccc(OC)cc2)cs1 | 16.4%
45 | Cc1cc(Nc2ccc(C(=O)N3CCCC3)cc2)nc(NCCCNc2ccnc3cc(Cl)ccc23)n1 | 86.8%
